# ± gives the standard deviation.
# T1: HaloTag-ATRX ADD domain (163-292)
# T1 chain: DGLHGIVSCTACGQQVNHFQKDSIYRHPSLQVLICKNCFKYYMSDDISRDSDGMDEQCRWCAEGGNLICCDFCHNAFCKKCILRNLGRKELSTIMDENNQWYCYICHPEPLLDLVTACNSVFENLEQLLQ
# Columns and labels:
# Assay in all cases: peptide microarray binding signal (635 nm), min-max normalized on array (fraction of array maximum); higher = stronger binding
# Conditions in all cases: peptide region: H3 20-32
# [1] = biological target: T1, HaloTag-ATRX ADD domain (163-292)
# Summary of the method: (§1)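 Triplicate spots of histone 13-mer peptide–cellulose conjugates with a Cy3 tracer were printed on nitrocellulose and probed for 1 h at 4°C with biotin-labelled HaloTag reader fusions (10 nM to 1 μM) plus streptavidin-Alexa Fluor 647 or rabbit histone antibodies (1:10,000 to 1:2,000) plus anti-rabbit Alexa 647. An Axon GenePix 4000B read the 635 nm channel. Binding signal is the spot-triplicate mean intensity after min-max scaling within each library.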
# [2] = biological target: HaloTag-ING2 PHD (mouse Ing2 200-280)
# Summary of the method: as §1
# [3] = biological target: anti-H3K4me3 antibody ab8580
# Summary of the method: as §1
# [4] = biological target: anti-H3K9me3 antibody ab8898
# Summary of the method: as §1
# [5] = peptide modifications: H3R26me1, binder concentration: 1:2,000 dilution
# [6] = peptide modifications: H3R26me1, binder concentration: 1:10,000 dilution
# [7] = peptide modifications: H3K27ac, binder concentration: 1:2,000 dilution
# [8] = peptide modifications: H3K27ac, binder concentration: 1:10,000 dilution
# [9] = peptide modifications: H3R26cit H3K27me2, binder concentration: 1:2,000 dilution
# [10] = peptide modifications: H3R26cit H3K27me2, binder concentration: 1:10,000 dilution
# [11] = peptide modifications: H3K27me2 H3S28ph, binder concentration: 1:2,000 dilution
# [12] = peptide modifications: H3K27me2 H3S28ph, binder concentration: 1:10,000 dilution
# [13] = peptide modifications: H3R26me1 H3K27me2, binder concentration: 1:2,000 dilution
# [14] = peptide modifications: H3R26me1 H3K27me2, binder concentration: 1:10,000 dilution
# [15] = peptide modifications: H3K27me1, binder concentration: 1:2,000 dilution
# [16] = peptide modifications: H3K27me1, binder concentration: 1:10,000 dilution
# [17] = peptide modifications: H3R26cit H3K27me3, binder concentration: 1:2,000 dilution
# [18] = peptide modifications: H3R26cit H3K27me3, binder concentration: 1:10,000 dilution
# [19] = peptide modifications: H3K27me3, binder concentration: 1:2,000 dilution
# [20] = peptide modifications: H3K27me3, binder concentration: 1:10,000 dilution
# [21] = peptide modifications: H3K27ac H3S28ph, binder concentration: 1:2,000 dilution
# [22] = peptide modifications: H3K27ac H3S28ph, binder concentration: 1:10,000 dilution
# [23] = peptide modifications: H3R26cit H3K27ac, binder concentration: 1:2,000 dilution
# [24] = peptide modifications: H3R26cit H3K27ac, binder concentration: 1:10,000 dilution
binder,measurement,setting,value
LATKAARKSAPAT [H3 20-32 L A T K A A Rme K S A P A T],peptide microarray binding signal,"[1]; peptide modifications: H3R26me1, binder concentration: 50 nM",0.00408 ± 8.9e-05
same,peptide microarray binding signal,"[1]; peptide modifications: H3R26me1, binder concentration: 500 nM",0.006381 ± 3.8e-05
same,peptide microarray binding signal,"[2]; peptide modifications: H3R26me1, binder concentration: 10 nM",0.00824 ± 0.00019
same,peptide microarray binding signal,"[2]; peptide modifications: H3R26me1, binder concentration: 100 nM",0.0116 ± 0.00028
same,peptide microarray binding signal,[3]; [5],0.00342 ± 0.0002
same,peptide microarray binding signal,[3]; [6],0.00325 ± 0.00018
same,peptide microarray binding signal,[4]; [5],0.00187 ± 4.7e-05
same,peptide microarray binding signal,[4]; [6],0.00161 ± 3.1e-05
LATKAARKSAPAT [H3 20-32 L A T K A A R Kac S A P A T],peptide microarray binding signal,"[1]; peptide modifications: H3K27ac, binder concentration: 50 nM",0.00542 ± 6.7e-05
same,peptide microarray binding signal,"[1]; peptide modifications: H3K27ac, binder concentration: 500 nM",0.00819 ± 0.00035
same,peptide microarray binding signal,"[2]; peptide modifications: H3K27ac, binder concentration: 10 nM",0.013 ± 0.00049
same,peptide microarray binding signal,"[2]; peptide modifications: H3K27ac, binder concentration: 100 nM",0.0498 ± 0.05
same,peptide microarray binding signal,[3]; [7],0.00461 ± 0.00054
same,peptide microarray binding signal,[3]; [8],0.00508 ± 0.00032
same,peptide microarray binding signal,[4]; [7],0.00281 ± 0.00022
same,peptide microarray binding signal,[4]; [8],0.002652 ± 2.3e-05
LATKAARKSAPAT [H3 20-32 L A T K A A Rcit Kme2 S A P A T],peptide microarray binding signal,"[1]; peptide modifications: H3R26cit H3K27me2, binder concentration: 50 nM",0.00414 ± 5.8e-05
same,peptide microarray binding signal,"[1]; peptide modifications: H3R26cit H3K27me2, binder concentration: 500 nM",0.00333 ± 0.00011
same,peptide microarray binding signal,"[2]; peptide modifications: H3R26cit H3K27me2, binder concentration: 10 nM",0.00692 ± 0.00014
same,peptide microarray binding signal,"[2]; peptide modifications: H3R26cit H3K27me2, binder concentration: 100 nM",0.00843 ± 0.00034
same,peptide microarray binding signal,[3]; [9],0.00262 ± 0.00016
same,peptide microarray binding signal,[3]; [10],0.00314 ± 4.6e-05
same,peptide microarray binding signal,[4]; [9],0.00196 ± 6.8e-05
same,peptide microarray binding signal,[4]; [10],0.00167 ± 4.8e-05
LATKAARKSAPAT [H3 20-32 L A T K A A R Kme2 Sph A P A T],peptide microarray binding signal,"[1]; peptide modifications: H3K27me2 H3S28ph, binder concentration: 50 nM",0.00527 ± 0.00024
same,peptide microarray binding signal,"[1]; peptide modifications: H3K27me2 H3S28ph, binder concentration: 500 nM",0.0144 ± 0.00043
same,peptide microarray binding signal,"[2]; peptide modifications: H3K27me2 H3S28ph, binder concentration: 10 nM",0.0156 ± 0.00093
same,peptide microarray binding signal,"[2]; peptide modifications: H3K27me2 H3S28ph, binder concentration: 100 nM",0.0272 ± 0.0025
same,peptide microarray binding signal,[3]; [11],0.00985 ± 0.00073
same,peptide microarray binding signal,[3]; [12],0.00508 ± 0.00053
same,peptide microarray binding signal,[4]; [11],0.00619 ± 0.0012
same,peptide microarray binding signal,[4]; [12],0.0129 ± 0.0067
LATKAARKSAPAT [H3 20-32 L A T K A A Rme Kme2 S A P A T],peptide microarray binding signal,"[1]; peptide modifications: H3R26me1 H3K27me2, binder concentration: 50 nM",0.00392 ± 0.00013
same,peptide microarray binding signal,"[1]; peptide modifications: H3R26me1 H3K27me2, binder concentration: 500 nM",0.002619 ± 2.1e-05
same,peptide microarray binding signal,"[2]; peptide modifications: H3R26me1 H3K27me2, binder concentration: 10 nM",0.00483 ± 0.00013
same,peptide microarray binding signal,"[2]; peptide modifications: H3R26me1 H3K27me2, binder concentration: 100 nM",0.00517 ± 7.1e-05
same,peptide microarray binding signal,[3]; [13],0.00176
same,peptide microarray binding signal,[3]; [14],0.00194
same,peptide microarray binding signal,[4]; [13],0.00106 ± 2.2e-05
same,peptide microarray binding signal,[4]; [14],0.001211 ± 1.2e-05
LATKAARKSAPAT [H3 20-32 L A T K A A R Kme S A P A T],peptide microarray binding signal,"[1]; peptide modifications: H3K27me1, binder concentration: 50 nM",0.00455 ± 9.6e-05
same,peptide microarray binding signal,"[1]; peptide modifications: H3K27me1, binder concentration: 500 nM",0.00714 ± 0.00042
same,peptide microarray binding signal,"[2]; peptide modifications: H3K27me1, binder concentration: 10 nM",0.00961 ± 0.00022
same,peptide microarray binding signal,"[2]; peptide modifications: H3K27me1, binder concentration: 100 nM",0.0148 ± 0.00019
same,peptide microarray binding signal,[3]; [15],0.00402 ± 0.00028
same,peptide microarray binding signal,[3]; [16],0.00405 ± 0.00025
same,peptide microarray binding signal,[4]; [15],0.00231 ± 0.00014
same,peptide microarray binding signal,[4]; [16],0.00208 ± 3.9e-05
LATKAARKSAPAT [H3 20-32 L A T K A A Rcit Kme3 S A P A T],peptide microarray binding signal,"[1]; peptide modifications: H3R26cit H3K27me3, binder concentration: 50 nM",0.00564 ± 0.00031
same,peptide microarray binding signal,"[1]; peptide modifications: H3R26cit H3K27me3, binder concentration: 500 nM",0.00676 ± 0.00027
same,peptide microarray binding signal,"[2]; peptide modifications: H3R26cit H3K27me3, binder concentration: 10 nM",0.0135 ± 0.00085
same,peptide microarray binding signal,"[2]; peptide modifications: H3R26cit H3K27me3, binder concentration: 100 nM",0.0188 ± 0.00063
same,peptide microarray binding signal,[3]; [17],0.0286 ± 0.0025
same,peptide microarray binding signal,[3]; [18],0.0204 ± 0.00089
same,peptide microarray binding signal,[4]; [17],0.0791 ± 0.0015
same,peptide microarray binding signal,[4]; [18],0.05 ± 0.006
LATKAARKSAPAT [H3 20-32 L A T K A A R Kme3 S A P A T],peptide microarray binding signal,"[1]; peptide modifications: H3K27me3, binder concentration: 50 nM",0.00602 ± 0.00022
same,peptide microarray binding signal,"[1]; peptide modifications: H3K27me3, binder concentration: 500 nM",0.008 ± 0.00041
same,peptide microarray binding signal,"[2]; peptide modifications: H3K27me3, binder concentration: 10 nM",0.0119 ± 0.00027
same,peptide microarray binding signal,"[2]; peptide modifications: H3K27me3, binder concentration: 100 nM",0.0118 ± 0.00043
same,peptide microarray binding signal,[3]; [19],0.0112 ± 0.0008
same,peptide microarray binding signal,[3]; [20],0.00907 ± 0.0011
same,peptide microarray binding signal,[4]; [19],0.0533 ± 0.0049
same,peptide microarray binding signal,[4]; [20],0.0225 ± 0.0027
LATKAARKSAPAT [H3 20-32 L A T K A A R Kac Sph A P A T],peptide microarray binding signal,"[1]; peptide modifications: H3K27ac H3S28ph, binder concentration: 50 nM",0.00903 ± 0.00081
same,peptide microarray binding signal,"[1]; peptide modifications: H3K27ac H3S28ph, binder concentration: 500 nM",0.0153 ± 0.0002
same,peptide microarray binding signal,"[2]; peptide modifications: H3K27ac H3S28ph, binder concentration: 10 nM",0.0221 ± 0.0015
same,peptide microarray binding signal,"[2]; peptide modifications: H3K27ac H3S28ph, binder concentration: 100 nM",0.0405 ± 0.0074
same,peptide microarray binding signal,[3]; [21],0.00951 ± 0.0017
same,peptide microarray binding signal,[3]; [22],0.0101 ± 0.0017
same,peptide microarray binding signal,[4]; [21],0.00536 ± 0.0021
same,peptide microarray binding signal,[4]; [22],0.00277 ± 6.4e-05
LATKAARKSAPAT [H3 20-32 L A T K A A Rcit Kac S A P A T],peptide microarray binding signal,"[1]; peptide modifications: H3R26cit H3K27ac, binder concentration: 50 nM",0.00486 ± 0.00011
same,peptide microarray binding signal,"[1]; peptide modifications: H3R26cit H3K27ac, binder concentration: 500 nM",0.0109 ± 0.00038
same,peptide microarray binding signal,"[2]; peptide modifications: H3R26cit H3K27ac, binder concentration: 10 nM",0.0232 ± 0.0013
same,peptide microarray binding signal,"[2]; peptide modifications: H3R26cit H3K27ac, binder concentration: 100 nM",0.0235 ± 0.0022
same,peptide microarray binding signal,[3]; [23],0.0101 ± 0.00075
same,peptide microarray binding signal,[3]; [24],0.00553 ± 0.0019
same,peptide microarray binding signal,[4]; [23],0.00415 ± 0.0003
same,peptide microarray binding signal,[4]; [24],0.00288 ± 4.3e-05

# — the supplement of paper PMC4022240
